In the library only some 32% were active in any assay of this set; here they are far more common.
CYP2C9 activ – human CYP2C9 activators, primary screen, biochemical, luminescence; recombinant CYP2C9, luciferin-H conversion; active compounds read high; factor 1 = untreated enzyme, 0 = blocked; activation factor at 5 µM; actives 1.4% (n = 96,000); AID 1024, 2008;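 active = activation factor of 2 or more for CYP2C9 at a 5 µM dose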;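 note: 0 = sulfaphenazole-blocked wells and 1 = vehicle-only wells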
CYP2C19 act – human CYP2C19 activators, primary screen, biochemical, luminescence; activation factor at 5 µM; recombinant CYP2C19, luciferin-H EGE luminescence; active compounds read high; 0 = fully inhibited enzyme, 1 = untreated enzyme; AID 1025, 2008; Cytochrome P450 2C19 (Homo sapiens), P33261; 96,000 tested, under 10 active;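 active = activation factor of at least 2 at 5 µM in the primary screen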;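 note: 0 = wells with 2.5 mM tranylcypromine and 1 = vehicle-only wells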
Target sequence (P33261 whole entry, looked up): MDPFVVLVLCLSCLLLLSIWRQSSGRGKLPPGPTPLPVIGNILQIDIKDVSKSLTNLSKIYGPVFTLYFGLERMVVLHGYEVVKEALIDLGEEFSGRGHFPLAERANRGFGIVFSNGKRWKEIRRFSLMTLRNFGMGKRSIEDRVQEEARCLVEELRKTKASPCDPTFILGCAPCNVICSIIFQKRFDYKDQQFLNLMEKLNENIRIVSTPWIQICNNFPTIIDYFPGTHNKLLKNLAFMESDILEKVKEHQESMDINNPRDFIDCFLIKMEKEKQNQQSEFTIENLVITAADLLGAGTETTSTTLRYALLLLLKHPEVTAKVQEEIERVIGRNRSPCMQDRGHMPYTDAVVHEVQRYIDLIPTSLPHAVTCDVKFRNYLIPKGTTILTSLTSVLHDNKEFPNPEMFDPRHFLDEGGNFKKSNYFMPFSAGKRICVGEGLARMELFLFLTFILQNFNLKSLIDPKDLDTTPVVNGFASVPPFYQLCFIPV
PostGolgi yeast – phenotypic screen on post-Golgi transport, primary screen | post-Golgi transport phenotypic cell assay | inhibition, % at 10 µM | actives 0.9% (n = 98,000) | AID 739, 2007;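 note: yeast cells grown in 1536-well plates; yeast grown about 18 h at 30C before absorbance read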
PostGolgi ctrl – growth inhibition of yeast control strain, primary screen, counter-screen for post-Golgi transport modulator project | actives 5% (n = 98,000) | efflux-deficient yeast background strain, growth absorbance A615, 16 h | inhibition, % at 10 µM
CYP2C19 inhib – blockers of cytochrome P450 2C19 activity – biochemical, luminescence, ADME assay, primary screen | inhibition, % at 5 µM | CYP2C19 Supersomes, luciferin-H EGE luminescence, 30 min | P33261 | actives 21% (n = 96,000);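 active = CYP2C19 inhibition above a set limit at 5 µM in the primary screen, cut at about 50% in these data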;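 note: plate controls were negative control wells for no effect and 2.5 mM tranylcypromine positive control for full effect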
CYP2C9 inhib – blockers of cytochrome P450 2C9 activity – biochemical, luminescence, ADME assay, primary screen. P11712. CYP2C9 Supersomes, luciferin-H conversion. inhibition, % at 5 µM. actives 20% (n = 96,000);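 active = blocking of liver enzyme CYP2C9 beyond about 50% at 5 µM, limit read from the data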
The depositor's hits bear a star; . = no result given. Cut-off read from the data, not from the text of the source, unless noted: active = inhibition above about 30%; inactive = the rest.

SMILES	CYP2C9 activ	CYP2C19 act	PostGolgi yeast	PostGolgi ctrl	CYP2C19 inhib	CYP2C9 inhib
COC(=O)c1ccccc1NC(=O)CN1C(=O)CSC1=O	1.1	1	-1.0	11.7	1.0	-7.5
COc1ccccc1-c1cc(C(=O)N/N=C/c2sccc2C)c2ccccc2n1	0.3	0.6	0.5	47.8*	39.0	74.6*
O=C(Cc1ccc(Cl)cc1)NCC(=O)N1CCCC1	1.1	0.7	6.0	-4.2	34.5	-6.3
O=C1C2CC=CCC2C(=O)N1c1cccc(OS(=O)(=O)c2ccc3ccccc3c2)c1 (stereo unspecified)	1.6	1	-0.7	7.8	2.6	-63.1
CCOc1ccc(Cn2c(C)nc([N+](=O)[O-])c2SCC(O)CCl)cc1[N+](=O)[O-] (stereo unspecified)	0.4	0.2	-8.2	-3.9	75.5*	61.0*
Cc1ccc(-c2nc(C#N)c(NCc3cccc4c3OCO4)o2)cc1	0.6	1.1	0.9	19.9	-5.1	39.0
COc1ccc(Br)cc1/C=N/NC(=O)CNC(=O)/C=C/c1ccccc1	0.7	0.8	-0.5	17.2	22.5	28.0
O=C(Nc1ccc2nc(-c3ccc4nc[nH]c4c3)[nH]c2c1)c1cccs1	0.4	0.7	-6.6	-3.7	32.3	60.7*
CCCCCn1c(CN(C)Cc2ccccc2)nc2c1c(=O)n(C)c(=O)n2C	0	0.2	-4.8	16.5	82.1*	99.7*
CC1(NC(=O)C23CC4CC(CC(C4)C2)C3)CCS(=O)(=O)C1 (stereo unspecified)	1	1	3.8	13.5	-1.1	-3.8
Clc1ccc2c(NCc3ccco3)ncnc2c1	0.4	0.2	8.8	11.8	78.6*	55.0*
CC(C)=CC(=O)OCC(=O)Nc1ccc(F)cc1Cl	0.8	0.4	12.4	33.0*	63.4*	24.7
Cc1nc2c(ccc3nc(NC(=O)c4ccc5c(c4)OCCO5)sc32)s1	0.4	0.8	9.1	15.2	15.2	62.9*
COc1ccc2c(c1)CC(C1(O)C(=O)Nc3ccccc31)C2=O (stereo unspecified)	0.8	0.2	-9.2	5.0	82.9*	18.0
O=C(Nc1nc2c(s1)CCc1ccccc1-2)c1cccs1	1.1	0.9	.	.	8.9	-7.5
CCOc1ccc(-c2nc(C#N)c(N3CCN(CC)CC3)o2)cc1	1.3	0.9	1.9	3.7	9.1	-32.0
CNC(=O)C1CC(=O)N(Cc2ccc3c(c2)OCO3)C(=Nc2ccc(OC)cc2)S1 (stereo unspecified)	0.7	0.4	-5.0	3.9	56.1*	34.8
CS(=O)(=O)N(CC(=O)Nc1cc(Cl)ccc1Cl)c1ccccc1	0.4	0.6	-11.3	-4.4	36.3	64.8*
Cc1ccc(-c2ccc(=O)[nH]n2)cc1	.	.	8.2	5.0	.	.
CC(C)C(=O)NC(c1ccc([N+](=O)[O-])cc1)c1c(O)ccc2ccccc12 (stereo unspecified)	0.9	1	-2.1	2.0	4.1	9.1
C=CCn1c(COc2ccccc2)nnc1SCC(=O)C(C)(C)C	0.6	0.4	-2.0	0.0	64.9*	44.2
Nn1c(SCC(=O)N2CCN(S(=O)(=O)c3ccc(Cl)cc3)CC2)nnc1-c1cccs1	0.5	0.6	16.0	3.0	35.7	50.5*
CSc1ccc(S(=O)(=O)Nc2ccc3c(c2)OCCO3)cc1	0.5	0.3	-5.5	21.4	68.2*	48.0
COc1ccc(N(CC(=O)Nc2ccc3c(c2)OCO3)S(=O)(=O)c2c(C)nn(C)c2C)cc1	0.2	0.7	-1.8	9.7	32.0	78.8*
CCn1c(NC(=O)c2ccco2)c(-c2ccccc2Cl)c(=O)c2ccccc21	0.9	1	-5.0	6.0	-1.3	5.5
CC(=O)C1=C(C)NC(SCC(=O)c2ccc(Cl)cc2Cl)=C(C#N)C1c1ccco1 (stereo unspecified)	0	0	6.2	33.8*	99.8*	100.4*
O=C(c1ccc(Br)o1)N1CCN(C/C=C/c2ccccc2)CC1	0.4	0.4	5.2	6.6	64.6*	62.9*

From PubChem BioAssay
